What all share (experiment): DAPPL (digital affinity profiling via proximity ligation, sequencing); 10 mM Tris-HCl pH 7.5, 50 mM NaCl, 1 mM DTT, 4% glycerol, room temperature, 30 min; GST-TFs on glutathione beads, 16-mer random dsDNA library, 0.1% formaldehyde crosslink after washing; high values mean tight binding
Common to all, as to details: protein: recombinant; tags: N-terminal GST; dsDNA, one strand shown

The target of one test is T1, FLI1 (Homo sapiens, UniProt Q01543 1-452).
T1 sequence: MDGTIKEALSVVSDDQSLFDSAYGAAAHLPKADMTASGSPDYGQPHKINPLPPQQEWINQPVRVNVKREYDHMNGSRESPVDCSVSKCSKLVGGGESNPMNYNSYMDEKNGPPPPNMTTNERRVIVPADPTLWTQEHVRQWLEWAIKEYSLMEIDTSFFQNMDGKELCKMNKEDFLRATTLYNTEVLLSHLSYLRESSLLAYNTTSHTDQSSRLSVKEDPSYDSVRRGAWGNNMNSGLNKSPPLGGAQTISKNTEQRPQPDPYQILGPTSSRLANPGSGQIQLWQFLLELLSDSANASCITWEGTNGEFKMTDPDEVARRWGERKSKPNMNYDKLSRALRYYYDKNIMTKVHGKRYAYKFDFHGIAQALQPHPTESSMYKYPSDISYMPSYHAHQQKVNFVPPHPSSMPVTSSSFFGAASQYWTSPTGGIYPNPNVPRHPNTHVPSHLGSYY
In outline:
(§1)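 Pools of DNA-barcoded human transcription factors, expressed in yeast as GST fusions on glutathione beads and combined with a tag-only sample, were incubated with 200 nmole of a 16-mer random double-stranded DNA library. Incubation took 30 min at room temperature in Tris/NaCl/DTT/glycerol buffer and was followed by washing, 0.1% formaldehyde crosslinking, proximity ligation (BsaI/T4 ligase, 1 h, 37 °C), PCR amplification and sequencing on an Illumina NextSeq500. Binding signal is the ratio of a hexamer's read frequency for a factor to its frequency for the tag-only sample.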

The next test has as its target T2, ELK1 (Homo sapiens, UniProt P19419 1-428).
T2 sequence: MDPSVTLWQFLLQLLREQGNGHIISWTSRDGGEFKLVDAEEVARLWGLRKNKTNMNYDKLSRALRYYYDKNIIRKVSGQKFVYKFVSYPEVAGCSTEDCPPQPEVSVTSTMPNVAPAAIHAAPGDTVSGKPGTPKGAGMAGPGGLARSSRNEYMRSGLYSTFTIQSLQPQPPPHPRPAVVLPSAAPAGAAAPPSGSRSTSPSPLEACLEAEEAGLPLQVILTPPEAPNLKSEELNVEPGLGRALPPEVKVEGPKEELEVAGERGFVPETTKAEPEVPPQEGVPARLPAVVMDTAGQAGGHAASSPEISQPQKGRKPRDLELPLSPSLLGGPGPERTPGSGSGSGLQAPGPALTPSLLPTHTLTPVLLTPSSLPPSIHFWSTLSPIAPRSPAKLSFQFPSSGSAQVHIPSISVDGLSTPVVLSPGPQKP
In outline: as §1

Another test deals with T3, GABPA (Homo sapiens, UniProt Q06546 1-454).
T3 sequence: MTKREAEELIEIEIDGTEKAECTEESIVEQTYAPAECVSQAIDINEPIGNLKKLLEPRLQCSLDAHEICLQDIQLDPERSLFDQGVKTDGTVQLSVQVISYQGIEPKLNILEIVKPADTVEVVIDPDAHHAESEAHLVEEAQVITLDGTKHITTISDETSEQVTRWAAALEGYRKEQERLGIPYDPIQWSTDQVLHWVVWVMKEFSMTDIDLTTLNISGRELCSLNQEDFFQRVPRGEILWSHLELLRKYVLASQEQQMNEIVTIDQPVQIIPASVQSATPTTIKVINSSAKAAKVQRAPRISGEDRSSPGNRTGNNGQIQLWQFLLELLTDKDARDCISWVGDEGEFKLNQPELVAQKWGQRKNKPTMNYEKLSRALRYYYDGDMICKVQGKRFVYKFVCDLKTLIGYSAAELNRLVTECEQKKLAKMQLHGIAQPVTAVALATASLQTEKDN
In outline: as §1

A further test has as its target T4, ERG (Homo sapiens, UniProt P11308 1-479).
T4 sequence: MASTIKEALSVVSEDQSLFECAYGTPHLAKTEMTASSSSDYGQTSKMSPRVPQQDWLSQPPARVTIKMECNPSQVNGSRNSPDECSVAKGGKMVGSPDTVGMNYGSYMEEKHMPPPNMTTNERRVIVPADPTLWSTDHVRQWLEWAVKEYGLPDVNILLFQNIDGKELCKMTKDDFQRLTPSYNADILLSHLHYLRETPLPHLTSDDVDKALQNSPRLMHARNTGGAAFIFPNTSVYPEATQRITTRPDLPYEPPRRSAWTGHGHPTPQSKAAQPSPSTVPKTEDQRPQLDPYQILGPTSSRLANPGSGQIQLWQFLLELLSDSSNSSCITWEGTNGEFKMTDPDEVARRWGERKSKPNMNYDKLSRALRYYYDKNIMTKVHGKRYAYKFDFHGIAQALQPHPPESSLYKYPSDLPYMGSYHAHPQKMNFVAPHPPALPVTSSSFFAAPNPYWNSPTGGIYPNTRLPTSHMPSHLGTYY
In outline: as §1

Another test concerns the target ELF1 (Homo sapiens, UniProt P32519 1-619). In outline: as §1
In the next test the target is SPI1 (Homo sapiens, UniProt P17947 1-270). In outline: as §1
The target in the next test is SPIB (Homo sapiens, UniProt Q01892 1-262). In outline: as §1
Another test concerns the target T5, FEV (Homo sapiens, UniProt Q99581 1-238).
T5 sequence: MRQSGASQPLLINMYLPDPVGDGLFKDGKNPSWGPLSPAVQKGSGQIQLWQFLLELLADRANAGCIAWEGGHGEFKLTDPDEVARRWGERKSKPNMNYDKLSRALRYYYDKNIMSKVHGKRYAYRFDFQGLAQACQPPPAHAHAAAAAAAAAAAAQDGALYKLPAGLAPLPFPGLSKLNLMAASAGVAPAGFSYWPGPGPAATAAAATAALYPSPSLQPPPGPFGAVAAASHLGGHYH
In outline:
as §1

Another test addresses ETV5 (Homo sapiens, UniProt P41161 1-510). In outline: as §1
The target in another test is T6, SPIC (Homo sapiens, UniProt Q8N5J4 1-248).
T6 sequence: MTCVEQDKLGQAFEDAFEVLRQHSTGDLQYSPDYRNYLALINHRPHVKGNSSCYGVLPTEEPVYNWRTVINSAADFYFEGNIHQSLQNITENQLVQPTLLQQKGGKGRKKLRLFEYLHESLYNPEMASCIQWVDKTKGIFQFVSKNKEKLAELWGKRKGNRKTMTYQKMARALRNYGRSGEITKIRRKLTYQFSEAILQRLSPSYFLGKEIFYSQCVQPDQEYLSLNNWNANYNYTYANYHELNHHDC
In outline: as §1

The next test has as its target ELF4 (Homo sapiens, UniProt Q99607 1-663). In outline:
as §1

A further test has as its target ETV1 (Homo sapiens, UniProt P50549 1-477). In outline:
as §1

Another test addresses T7, ERF (Homo sapiens, UniProt P50548 1-548).
T7 sequence: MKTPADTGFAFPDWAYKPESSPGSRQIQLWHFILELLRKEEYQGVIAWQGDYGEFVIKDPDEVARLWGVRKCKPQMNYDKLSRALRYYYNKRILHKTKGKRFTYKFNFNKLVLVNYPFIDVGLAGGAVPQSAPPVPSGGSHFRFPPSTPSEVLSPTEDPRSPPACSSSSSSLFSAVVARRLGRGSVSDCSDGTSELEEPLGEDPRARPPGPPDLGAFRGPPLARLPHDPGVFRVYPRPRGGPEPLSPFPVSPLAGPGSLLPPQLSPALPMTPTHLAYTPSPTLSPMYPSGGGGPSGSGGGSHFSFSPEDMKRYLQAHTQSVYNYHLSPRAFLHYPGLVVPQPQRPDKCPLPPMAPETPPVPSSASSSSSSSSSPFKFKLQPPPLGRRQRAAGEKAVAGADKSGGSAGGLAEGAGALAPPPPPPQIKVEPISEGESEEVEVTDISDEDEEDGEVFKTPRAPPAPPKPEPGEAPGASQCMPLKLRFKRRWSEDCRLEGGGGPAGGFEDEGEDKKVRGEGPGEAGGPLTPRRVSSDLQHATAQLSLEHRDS
In outline:
as §1

The target in a further test is T8, ETV3L (Homo sapiens, UniProt Q6ZN32 1-361).
T8 sequence: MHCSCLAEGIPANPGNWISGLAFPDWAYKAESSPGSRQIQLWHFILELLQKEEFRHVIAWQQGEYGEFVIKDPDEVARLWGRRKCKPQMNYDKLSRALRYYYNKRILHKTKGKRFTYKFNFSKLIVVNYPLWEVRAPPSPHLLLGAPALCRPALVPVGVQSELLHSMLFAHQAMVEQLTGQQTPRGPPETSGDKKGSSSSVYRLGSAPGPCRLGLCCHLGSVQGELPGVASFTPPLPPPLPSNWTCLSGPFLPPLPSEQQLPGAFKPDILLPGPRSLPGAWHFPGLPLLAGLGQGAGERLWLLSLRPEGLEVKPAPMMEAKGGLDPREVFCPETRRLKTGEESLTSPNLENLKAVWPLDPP
In outline:
as §1

The target in another test is T9, ETS2 (Homo sapiens, UniProt P15036 1-469).
T9 sequence: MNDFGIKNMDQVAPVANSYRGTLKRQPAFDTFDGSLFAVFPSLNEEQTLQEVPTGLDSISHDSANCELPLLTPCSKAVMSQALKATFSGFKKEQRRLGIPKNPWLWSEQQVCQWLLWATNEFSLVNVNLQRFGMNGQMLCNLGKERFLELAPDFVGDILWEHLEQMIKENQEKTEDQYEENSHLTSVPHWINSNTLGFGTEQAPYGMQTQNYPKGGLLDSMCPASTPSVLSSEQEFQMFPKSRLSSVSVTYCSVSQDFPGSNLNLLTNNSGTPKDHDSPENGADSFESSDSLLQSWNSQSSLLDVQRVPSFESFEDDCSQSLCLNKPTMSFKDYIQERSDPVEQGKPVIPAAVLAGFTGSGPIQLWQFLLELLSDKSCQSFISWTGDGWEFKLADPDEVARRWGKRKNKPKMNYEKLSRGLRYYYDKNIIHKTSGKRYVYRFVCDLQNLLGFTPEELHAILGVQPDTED
In outline: as §1

A further test deals with T10, ELF5 (Homo sapiens, UniProt Q9UKW6-2 1-255).
T10 sequence: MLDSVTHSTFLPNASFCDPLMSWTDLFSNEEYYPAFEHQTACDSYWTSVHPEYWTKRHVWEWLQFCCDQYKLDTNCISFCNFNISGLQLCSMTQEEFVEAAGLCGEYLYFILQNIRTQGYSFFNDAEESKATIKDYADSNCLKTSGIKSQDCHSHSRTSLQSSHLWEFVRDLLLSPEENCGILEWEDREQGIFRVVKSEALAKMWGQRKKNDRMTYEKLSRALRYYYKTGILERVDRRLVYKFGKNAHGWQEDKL
In outline:
as §1

Another test deals with T11, ETV3 (Homo sapiens, UniProt P41162-2 1-143).
T11 sequence: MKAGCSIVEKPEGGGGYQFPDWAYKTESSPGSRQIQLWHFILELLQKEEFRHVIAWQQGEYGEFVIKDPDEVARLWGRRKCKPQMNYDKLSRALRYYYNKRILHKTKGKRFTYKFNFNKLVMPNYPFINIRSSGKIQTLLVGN
In outline: as §1

The target in the next test is ETV6 (Homo sapiens, UniProt P41212 1-452). In outline:
as §1

Chain of ELF1 (P32519 whole entry): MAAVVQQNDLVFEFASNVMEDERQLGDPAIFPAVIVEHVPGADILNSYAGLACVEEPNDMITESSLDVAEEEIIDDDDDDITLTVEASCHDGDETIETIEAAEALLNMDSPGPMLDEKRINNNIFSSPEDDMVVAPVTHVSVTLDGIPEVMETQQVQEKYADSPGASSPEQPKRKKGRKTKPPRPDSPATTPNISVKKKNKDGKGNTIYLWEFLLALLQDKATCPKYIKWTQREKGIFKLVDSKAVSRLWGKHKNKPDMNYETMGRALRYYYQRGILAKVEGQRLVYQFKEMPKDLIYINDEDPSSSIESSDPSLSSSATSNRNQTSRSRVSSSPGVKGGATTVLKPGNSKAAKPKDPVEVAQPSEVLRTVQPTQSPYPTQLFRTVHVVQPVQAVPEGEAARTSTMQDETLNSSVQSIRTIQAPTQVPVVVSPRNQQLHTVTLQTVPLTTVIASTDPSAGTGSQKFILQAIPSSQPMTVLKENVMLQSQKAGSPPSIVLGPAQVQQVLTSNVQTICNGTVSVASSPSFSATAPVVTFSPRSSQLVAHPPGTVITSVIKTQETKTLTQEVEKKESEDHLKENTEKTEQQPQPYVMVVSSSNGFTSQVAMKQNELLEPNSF
Chain of ETV1 (P50549 whole entry): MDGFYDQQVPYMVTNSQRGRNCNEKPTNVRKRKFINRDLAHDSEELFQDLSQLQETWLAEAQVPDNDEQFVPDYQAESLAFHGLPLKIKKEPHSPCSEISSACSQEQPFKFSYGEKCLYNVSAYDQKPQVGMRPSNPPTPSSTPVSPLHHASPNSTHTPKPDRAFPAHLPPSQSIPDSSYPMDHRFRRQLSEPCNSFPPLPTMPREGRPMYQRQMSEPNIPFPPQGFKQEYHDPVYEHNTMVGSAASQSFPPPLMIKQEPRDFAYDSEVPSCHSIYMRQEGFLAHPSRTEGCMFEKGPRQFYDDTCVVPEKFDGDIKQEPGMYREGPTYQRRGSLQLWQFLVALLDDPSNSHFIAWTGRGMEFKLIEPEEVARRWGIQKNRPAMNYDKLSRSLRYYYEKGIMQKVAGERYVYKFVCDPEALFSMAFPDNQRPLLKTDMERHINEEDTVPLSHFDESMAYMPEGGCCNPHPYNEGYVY
Chain of ETV5 (P41161 whole entry): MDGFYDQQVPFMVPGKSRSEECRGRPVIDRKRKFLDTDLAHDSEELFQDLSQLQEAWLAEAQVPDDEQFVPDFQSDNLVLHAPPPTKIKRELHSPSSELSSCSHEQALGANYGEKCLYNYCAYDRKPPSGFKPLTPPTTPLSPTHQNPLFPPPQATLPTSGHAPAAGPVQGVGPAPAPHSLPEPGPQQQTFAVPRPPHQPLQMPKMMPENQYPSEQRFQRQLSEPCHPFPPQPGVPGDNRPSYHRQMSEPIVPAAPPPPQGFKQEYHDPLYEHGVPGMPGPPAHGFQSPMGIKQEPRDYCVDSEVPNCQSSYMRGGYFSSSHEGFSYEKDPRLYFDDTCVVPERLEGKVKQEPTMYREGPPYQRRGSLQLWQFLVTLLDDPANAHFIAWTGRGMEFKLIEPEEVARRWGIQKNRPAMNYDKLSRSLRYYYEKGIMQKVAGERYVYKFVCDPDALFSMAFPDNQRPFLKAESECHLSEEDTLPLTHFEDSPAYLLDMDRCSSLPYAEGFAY
Chain of ETV6 (P41212 whole entry): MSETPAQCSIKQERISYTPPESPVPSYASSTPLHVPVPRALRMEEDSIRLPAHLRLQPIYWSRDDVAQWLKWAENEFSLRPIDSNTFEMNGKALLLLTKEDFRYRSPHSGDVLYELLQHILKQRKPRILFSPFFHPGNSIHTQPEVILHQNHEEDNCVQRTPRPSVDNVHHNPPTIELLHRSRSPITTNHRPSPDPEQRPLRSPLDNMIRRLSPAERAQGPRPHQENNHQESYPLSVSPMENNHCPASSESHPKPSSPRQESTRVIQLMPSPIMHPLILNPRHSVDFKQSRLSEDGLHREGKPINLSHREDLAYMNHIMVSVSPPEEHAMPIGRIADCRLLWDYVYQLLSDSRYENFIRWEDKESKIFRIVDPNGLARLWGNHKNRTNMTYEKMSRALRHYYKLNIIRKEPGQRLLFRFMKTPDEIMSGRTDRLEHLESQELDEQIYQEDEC
Chain of ELF4 (Q99607 whole entry): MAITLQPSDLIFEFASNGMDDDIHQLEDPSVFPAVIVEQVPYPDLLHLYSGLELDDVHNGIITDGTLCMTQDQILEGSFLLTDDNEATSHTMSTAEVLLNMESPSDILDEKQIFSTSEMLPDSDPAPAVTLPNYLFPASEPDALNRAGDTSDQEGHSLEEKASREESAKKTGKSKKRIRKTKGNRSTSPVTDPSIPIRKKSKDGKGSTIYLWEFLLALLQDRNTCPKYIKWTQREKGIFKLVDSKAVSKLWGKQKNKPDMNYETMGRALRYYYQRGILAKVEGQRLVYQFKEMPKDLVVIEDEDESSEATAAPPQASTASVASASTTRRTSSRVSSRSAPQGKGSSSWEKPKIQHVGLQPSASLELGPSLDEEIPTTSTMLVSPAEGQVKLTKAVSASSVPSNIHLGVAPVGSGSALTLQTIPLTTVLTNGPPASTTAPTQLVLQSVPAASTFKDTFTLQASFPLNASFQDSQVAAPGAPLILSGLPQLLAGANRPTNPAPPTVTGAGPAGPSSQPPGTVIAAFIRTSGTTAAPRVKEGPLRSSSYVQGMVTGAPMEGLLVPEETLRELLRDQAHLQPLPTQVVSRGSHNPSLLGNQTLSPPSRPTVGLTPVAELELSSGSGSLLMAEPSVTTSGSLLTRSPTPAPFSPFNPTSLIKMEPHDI
Chain of SPIB (Q01892 whole entry): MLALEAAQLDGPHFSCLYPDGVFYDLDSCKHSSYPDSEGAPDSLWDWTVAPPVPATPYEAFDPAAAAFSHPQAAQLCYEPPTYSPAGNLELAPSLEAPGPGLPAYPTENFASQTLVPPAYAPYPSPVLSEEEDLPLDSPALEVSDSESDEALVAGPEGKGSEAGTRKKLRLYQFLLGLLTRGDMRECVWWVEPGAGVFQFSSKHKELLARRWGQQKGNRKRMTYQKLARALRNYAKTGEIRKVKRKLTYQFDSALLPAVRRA

Take CATCGC: the binding signal in the test with FLI1 was 1.08 fold enrichment (6-mer frequency, TF over GST control); with ELK1, 1.13 fold enrichment (6-mer frequency, TF over GST control); in the test with GABPA it was 1.13 fold enrichment (6-mer frequency, TF over GST control); in the test with ERG, 1.06 fold enrichment (6-mer frequency, TF over GST control); with ELF1, 1.06 fold enrichment (6-mer frequency, TF over GST control); in the test with SPI1, 1.06 fold enrichment (6-mer frequency, TF over GST control). Further, the binding signal with SPIB was 1.1 fold enrichment (6-mer frequency, TF over GST control); with FEV it was 1.07 fold enrichment (6-mer frequency, TF over GST control); in the test with ETV5 it was 1.04 fold enrichment (6-mer frequency, TF over GST control); in the test with SPIC it was 1.03 fold enrichment (6-mer frequency, TF over GST control); with ELF4, 1.13 fold enrichment (6-mer frequency, TF over GST control); with ETV1 it was 1.06 fold enrichment (6-mer frequency, TF over GST control). Moreover, the binding signal was 1.06 fold enrichment (6-mer frequency, TF over GST control) in the test with ERF; 1.21 fold enrichment (6-mer frequency, TF over GST control) in the test with ETV3L; 1.14 fold enrichment (6-mer frequency, TF over GST control) with ETS2; 1.03 fold enrichment (6-mer frequency, TF over GST control) with ELF5; 1.1 fold enrichment (6-mer frequency, TF over GST control) with ETV3; 1.02 fold enrichment (6-mer frequency, TF over GST control) with ETV6.

The values are drawn from article PMC7862700, “An all-to-all approach to the identification of sequence-specific readers for epigenetic DNA modifications on cytosine”.
